This passage reports z-score and composite z-score results from PubChem BioAssay.

A short description of assay [1]: compound effects on lung adenocarcinoma cell viability – A549, calcein-AM fluorescence, 48 h, basal, profiling panel (AID 1162). Further: test concentration not given here. As to conditions: higher = more signal.
The nature of assay [2]: compound effects on differentiated 3T3-L1 adipocyte viability – cell-based, 3T3-L1 adipocytes, calcein-AM fluorescence, 48 h, basal, profiling panel (AID 1163). Further: test concentration not given here. As to conditions: 3T3-L1 adipocytes viability, higher = more signal.
Assay [3] in a line: compound effects on hepatocellular carcinoma cell viability – HepG2, calcein-AM fluorescence, 48 h, basal, profiling panel (AID 1164). Further: test concentration not given here. The settings on record: higher = more signal.
Assay [4] in a line: compound effects on multiple myeloma cell viability – MM1S, calcein-AM fluorescence, 48 h, basal, profiling panel (AID 1165).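 Further: viability of MM1S multiple myeloma cells under basal unstimulated conditions; test concentration not given here.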 The settings on record: higher = more signal.
Assay [5] in a line: calcein-AM signal in unstimulated myeloma cells – cell-based, calcein-AM fluorescence, 48 h, PK04 Diversity Set, profiling panel (AID 1166).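 Further: cells grown under basal conditions without added stimulus; test concentration not given here.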 The settings on record: RPMI8226 myeloma viability, higher = more signal.
A short description of assay [6]: JC-1 mitochondrial signal, unstimulated HepG2 cells – cell-based, JC-1 fluorescence, 24 h, 100 nL compound, profiling panel (AID 1167). Further: test concentration not given here. As to conditions: HepG2 mitochondrial potential, higher = more signal.
Assay [7] can be described thus: JC-1 mitochondrial signal, unstimulated adipocytes – cell-based, JC-1 fluorescence, 3T3-L1 adipocytes, 24 h, 100 nL compound, profiling panel (AID 1168). Further: test concentration not given here. The settings on record: JC-1 mitochondrial fluorescence, higher = more signal, called active from +8 up or from −8 down.
A short description of assay [8]: JC-1 mitochondrial signal, unstimulated myeloma cells – cell-based, JC-1 fluorescence, RPMI8226, 24 h, 100 nL compound, profiling panel (AID 1169). Further: test concentration not given here. The settings on record: JC-1 mitochondrial potential fluorescence, higher = more signal.
The nature of assay [9]: JC-1 mitochondrial signal, unstimulated MM1S myeloma – cell-based, JC-1 fluorescence, 24 h, 100 nL compound, profiling panel (AID 1170). Further: test concentration not given here. As to conditions: MM1S mitochondrial potential, higher = more signal.
A short description of assay [10]: resazurin metabolic signal in A549 cells – cell-based, resazurin fluorescence, 24 h, PK04 Diversity Set, profiling panel (AID 1171). Further: test concentration not given here. The settings on record: A549 viability, higher = more signal, called active from +8 up or from −8 down. (Resazurin is reduced to fluorescent resorufin, in cell work by metabolically active cells.)
The nature of assay [11]: resazurin metabolic signal in HepG2 cells – cell-based, resazurin fluorescence, 24 h, PK04 Diversity Set, profiling panel (AID 1172). Further: test concentration not given here. As to conditions: HepG2 viability, higher = more signal.
Assay [12] is described as follows: budding yeast growth changes without added modifier – OD600, strain BY4716, 24 h, basal condition, primary screen (AID 1173). The settings on record: S. cerevisiae BY4716 growth, OD600, 24 h; higher = more signal, called active from +8 up or from −8 down.
The nature of assay [13]: viability profiling in MM1S myeloma cells – cell-based, resazurin fluorescence, basal, 24 h, PK04 Diversity Set, profiling panel (AID 1174). Further: test concentration not given here. As to conditions: higher = more signal, called active from +8 up or from −8 down.
Assay [14] addresses Dihydroorotate dehydrogenase (quinone), mitochondrial (Plasmodium falciparum (isolate 3D7)) (UniProt Q08210). Nature of the assay: inhibition of P. falciparum DHODH – biochemical, C-terminal His tag, absorbance 600 nm, primary screen (AID 1175).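 Further: recombinant parasite enzyme with a five histidine tag at its C terminus; test concentration not given here.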 As to conditions: PfDHODH enzyme, DCIP absorbance 600 nm; higher = more signal, called active from +8 up or from −8 down.
A short description of assay [15]: inhibition of PAO1 biofilm formation – strain PAO1, LB-PBS medium, absorbance 600 nm, primary screen (AID 1176). Further: test concentration not given here. As to conditions: P. aeruginosa PAO1 growth/biofilm, A600, 12 h; higher = more signal.
The nature of assay [16]: growth modulation of vineyard yeast isolate – strain RM11-1a, OD600, basal, 24 h, primary screen (AID 1177).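 Further: cultures grown under basal conditions with no added stressor; test concentration not given here.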 As to conditions: S. cerevisiae RM11-1a growth, OD600, 24 h; higher = more signal, called active from +8 up or from −8 down.
Assay [17] can be described thus: growth of efflux-deficient E. coli DRC39 – strain DRC39, OD650, 24 h, E. coli filamentation inducers, primary screen (AID 1178).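 Further: growth measured as culture turbidity by optical density at 650 nm; test concentration not given here.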 The settings on record: E. coli DRC39 acrAB, higher = more signal, called active from +8 up or from −8 down.
A short description of assay [18]: growth of efflux-deficient E. coli DRC39 – strain DRC39, OD650, 48 h, E. coli filamentation inducers, primary screen (AID 1179).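 Further: screen aims at cell division blockers that make cells filament.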 As to conditions: E. coli DRC39 delta-acrAB growth, higher = more signal, called active from +8 up or from −8 down.
Assay [19] is described as follows: viability profiling in RPMI8226 myeloma cells – cell-based, resazurin fluorescence, basal, 24 h, PK04 Diversity Set, profiling panel (AID 1180).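 Further: RPMI8826 multiple myeloma cell line at 5000 cells per well; test concentration not given here.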 As to conditions: higher = more signal.
The target of assay [20] is E3 ubiquitin-protein ligase XIAP (Homo sapiens) (UniProt P98170). Nature of the assay: small molecules binding XIAP protein – biophysical, small-molecule microarray, fluorescence 635 nm, primary screen (AID 1181).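 Further: score merges 667 nm emission and signal to noise over triplicate slides.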 The settings on record: higher = more signal.
Sequence of E3 ubiquitin-protein ligase XIAP (Homo sapiens) (P98170 whole entry, looked up): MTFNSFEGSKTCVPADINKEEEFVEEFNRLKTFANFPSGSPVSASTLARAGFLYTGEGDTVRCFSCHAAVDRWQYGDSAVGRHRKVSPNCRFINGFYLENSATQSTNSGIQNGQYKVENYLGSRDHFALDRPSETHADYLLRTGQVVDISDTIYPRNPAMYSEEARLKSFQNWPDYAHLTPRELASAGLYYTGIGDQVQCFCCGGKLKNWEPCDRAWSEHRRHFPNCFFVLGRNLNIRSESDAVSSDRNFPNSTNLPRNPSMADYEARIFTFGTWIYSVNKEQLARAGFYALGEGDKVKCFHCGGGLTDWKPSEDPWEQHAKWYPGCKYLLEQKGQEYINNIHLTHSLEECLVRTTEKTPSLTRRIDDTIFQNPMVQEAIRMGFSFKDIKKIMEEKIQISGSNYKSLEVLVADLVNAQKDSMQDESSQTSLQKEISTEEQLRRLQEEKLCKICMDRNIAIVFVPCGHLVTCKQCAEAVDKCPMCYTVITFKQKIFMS

Structures are written as SMILES. Active and inactive are the calls of the source. Unless noted, how the calls were made is not given here.

Sequence of Dihydroorotate dehydrogenase (quinone), mitochondrial (Plasmodium falciparum (isolate 3D7)) (Q08210 whole entry, looked up): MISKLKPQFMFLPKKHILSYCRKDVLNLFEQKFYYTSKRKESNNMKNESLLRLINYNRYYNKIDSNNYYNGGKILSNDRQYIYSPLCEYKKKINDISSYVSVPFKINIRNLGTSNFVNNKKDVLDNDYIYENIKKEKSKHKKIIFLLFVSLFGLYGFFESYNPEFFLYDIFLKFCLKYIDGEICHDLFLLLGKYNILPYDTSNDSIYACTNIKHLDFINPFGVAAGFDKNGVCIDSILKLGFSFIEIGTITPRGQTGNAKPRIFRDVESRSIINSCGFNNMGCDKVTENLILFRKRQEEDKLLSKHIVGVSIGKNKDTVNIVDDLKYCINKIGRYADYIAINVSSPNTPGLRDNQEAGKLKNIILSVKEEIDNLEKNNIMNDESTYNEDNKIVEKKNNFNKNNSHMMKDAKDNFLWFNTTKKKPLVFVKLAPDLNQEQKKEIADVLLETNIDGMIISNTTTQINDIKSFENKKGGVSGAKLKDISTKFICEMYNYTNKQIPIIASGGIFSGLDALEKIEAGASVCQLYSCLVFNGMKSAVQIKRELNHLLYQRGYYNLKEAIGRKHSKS

As for `COc1ccc(-c2cnnc(CCCn3ccnc3-c3ccccc3)n2)cc1`, the z-score in [1] was -0.98; in [2], 1.02; in assay [3], -1.28; in assay [4] it was -1.82; in assay [5], -2.55; in assay [6], -1.5. Moreover, the z-score was -0.876 (inactive) in assay [7]; -0.87 in assay [8]; -0.543 in assay [9]; -3.49 (inactive) in [10]; -1.18 in assay [11]; -0.72 (inactive) in assay [12]. Besides, the z-score was -0.891 (inactive) in assay [13]; 1.17 (inactive) in [15]; -0.252 (inactive) in assay [16]; -0.867 (inactive) in assay [17]; -0.634 (inactive) in [18]; -1.38 in [19]. Also, the values for the composite z-score in assay [14] and in assay [20] were 0.552 (inactive) and -0.0143, respectively.
As to `COC(=O)[C@H](C)NC(=O)CCC1CC(OC(=O)NCc2ccc3c(c2)OCO3)CC2(CCCC(COC(=O)NCCC(C)C)O2)O1` (stereo not given in full), the z-score was -0.121 in assay [1]; 0.114 in [2]; -1.19 in [3]; -3.18 in assay [4]; -2.13 in assay [5]; -0.523 in assay [6]. The z-score in [7] is -0.452 (inactive); in assay [8], -0.253; in assay [9], 0.177; in assay [10], 0.442 (inactive); in assay [11], 0.506; in assay [12], -0.43 (inactive). The z-score in assay [13] is -0.274 (inactive); in assay [15], -0.294 (inactive); in assay [16], -0.774 (inactive); in assay [17], 0.909 (inactive); in assay [18], -0.804 (inactive); in [19] it was 0.0961. Further, the results for the composite z-score in assay [14] and in [20] were -0.558 (inactive) and 0.0245, respectively.
Turning to `COC(=O)CC=C1c2ccccc2[C@H](OC)[C@H]1C`, the z-score is 0.16 in [1]; -0.116 in assay [2]; -0.379 in assay [3]; -0.458 in assay [4]; -1.22 in assay [5]; -0.8 in [6]. In addition, the z-score in [7] was -0.272 (inactive); in assay [8], 0.539; in assay [9], -0.707; in assay [10], -0.397 (inactive); in assay [11], -0.71; in assay [12], 0.338 (inactive). For the same compound, the z-score in assay [13] was -0.788 (inactive); in [15] it was -0.245 (inactive); in assay [16], -0.138 (inactive); in [17] it was 0.216 (inactive); in assay [18] it was 0.403 (inactive); in assay [19], -0.49. Moreover, the composite z-score in assay [14] is 0.582 (inactive); in assay [20], 0.419.
Turning to `CC(=O)OC[C@H]1O[C@H](CC=NOCC[C@@H]2C=C[C@H](OC(C)=O)[C@@H](COC(C)=O)O2)C=C[C@@H]1OC(C)=O`, the z-score in assay [1] is -0.542; in assay [2], -0.282; in [3], -0.441; in [4], 0.0077; in assay [5], -0.786; in assay [6], -0.314. Also, the z-score in [7] is -0.267 (inactive); in assay [8], 0.503; in assay [9], 0.394; in assay [10], 0.125 (inactive); in assay [11] it was 0.149; in assay [12], 0.0167 (inactive). In addition, the z-score in assay [13] is 0.0092 (inactive); in assay [15], 0.229 (inactive); in [16] it was 0.0282 (inactive); in assay [17], 0.847 (inactive); in [18], 0.66 (inactive); in assay [19] it was 0.117. The composite z-score is -0.0986 (inactive) in assay [14] and 0.287 in [20].
Regarding `COc1ccc(COC(=O)NN=C2C[C@@H](O)[C@@H](O)[C@@H]3[C@@H]4C(=O)N(C[C@@H]5CCCO5)C(=O)[C@@H]4CC[C@H]23)cc1`, the z-score was 0.0369 in assay [1]; -0.0792 in assay [2]; -0.592 in [3]; 0.634 in [4]; -0.107 in assay [5]; -0.402 in assay [6]. Besides, the z-score is -1.22 (inactive) in assay [7]; -0.148 in assay [8]; -1.02 in [9]; -0.0101 (inactive) in assay [10]; -0.161 in [11]; 1.29 (inactive) in assay [12]. The z-score is 0.0829 (inactive) in assay [13]; -0.0485 (inactive) in assay [15]; 0.293 (inactive) in assay [16]; 0.16 (inactive) in assay [17]; 0.0875 (inactive) in assay [18]; -0.631 in assay [19]. The figures for the composite z-score in assay [14] and in assay [20] were -0.395 (inactive) and 0.0679, respectively.
On to `CC(CCN1CCc2nc(-c3ccccc3)c(-c3ccccc3)cc2C1)=NOC(C)CN1CCCc2nc(C)c(C)cc21` (stereo not given), for which the z-score in assay [1] was 1.23; in [2], 0.301; in assay [3] it was 0.69; in [4], -2.9; in assay [5], -0.616; in assay [6], 6.43. Also, the z-score in assay [7] was -1.28 (inactive); in assay [8], -0.866; in assay [9], -0.881; in assay [10], 0.289 (inactive); in assay [11], -0.0686; in assay [12], -3.98 (inactive). The z-score was -0.877 (inactive) in [13]; 0.371 (inactive) in assay [15]; -0.572 (inactive) in assay [16]; 0.798 (inactive) in [17]; -0.391 (inactive) in assay [18]; -0.469 in [19]. Further, the composite z-score was 0.417 (inactive) in [14] and 0.326 in [20].
In the case of `COc1ccc(COC(=O)NN=C2C[C@@H](O)[C@@H](O)[C@@H]3[C@@H]4C(=O)N(C(C)(C)C)C(=O)[C@@H]4CC[C@@H]23)cc1`, the z-score in [1] was 0.901; in [2], 0.514; in assay [3], -0.777; in [4] it was 0.569; in [5] it was -0.448; in assay [6], -1.08. For the same compound, the z-score in [7] was -1.14 (inactive); in assay [8], -0.379; in assay [9], 0.34; in assay [10], 0.259 (inactive); in assay [11], -0.216; in assay [12] it was -0.719 (inactive). Further, the z-score in [13] is -0.181 (inactive); in assay [15], -0.225 (inactive); in assay [16] it was -1.06 (inactive); in assay [17] it was 0.237 (inactive); in assay [18], 0.255 (inactive); in [19] it was 0.156. The composite z-score is -0.761 (inactive) in assay [14] and -0.252 in assay [20].
For the compound `CCOC(=O)[C@H](Cc1ccccc1)NC(=O)CCC1CC(OC(=O)NCc2cccc3ccccc23)CC2(CCCC(COC(=O)NCCOc3ccccc3)O2)O1` (stereo not given in full), the z-score in assay [1] is 0.128; in [2], 0.0331; in assay [3] it was -0.175; in assay [4], 0.992; in [5], -0.634; in [6] it was 0.161. Also, the z-score is 0.0327 (inactive) in assay [7]; 0.113 in assay [8]; -0.883 in assay [9]; 0.0235 (inactive) in assay [10]; -0.208 in assay [11]; -1.13 (inactive) in assay [12]. Further, the z-score in assay [13] was 1.41 (inactive); in [15], -0.0448 (inactive); in [16] it was -1.17 (inactive); in assay [17], 0.19 (inactive); in assay [18], -1.67 (inactive); in assay [19] it was 1.02. Also, the composite z-score in assay [14] was -0.533 (inactive); in assay [20] it was -0.102.
For `C=CC[C@@H]1C=C[C@H](Oc2ccc(C)cc2)[C@@H](COC(=O)NCc2cccc3ccccc23)O1`, the z-score in assay [1] was -0.273; in [2], 0.479; in [3], -0.542; in assay [4], -1.41; in assay [5] it was -1.71; in [6], 0.294. The z-score in [7] was -0.483 (inactive); in [8] it was 0.78; in assay [9], 0.147; in assay [10], 1.99 (inactive); in [11], 1.08; in assay [12] it was -0.469 (inactive). For the same compound, the z-score in assay [13] was 0.841 (inactive); in assay [15] it was 0.119 (inactive); in assay [16], 0.74 (inactive); in assay [17], -0.899 (inactive); in assay [18], -0.629 (inactive); in assay [19], 0.901. The composite z-score in assay [14] was 0.438 (inactive); in [20], -0.0559.
